Screen size: about 5,500 compounds; about 2,000 (36%) were called active. Another 18% or so got no clear call; they are omitted. Rule as the data show it: active = normalized growth mostly below about 0.91 (no sharp cut-off); inconclusive = no clear call, values can overlap the other calls; inactive = mostly above about 0.92. The list shows a part of the results.
Assay: chemical genetic growth profiling, strain panel (AID 1159580);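 also: tested at 20 µM; growth read once vehicle control cultures reached saturation at 30 °C; 1 = growth at the plate median or of vehicle wells; lower values mean less growth of the strain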
Conditions: growth OD

Measured: normalized growth

C[C@]12C=CC(=O)C=C1CCC1C3C[C@@H](O)[C@](O)(C(=O)CO)[C@@]3(C)C[C@H](O)[C@@]12F (some centres undefined)
inactive: S. cerevisiae deletion strains, locus YJR066W, strain TOR1, active compounds read low 0.952 | S. cerevisiae deletion strains, locus YJR075W, strain HOC1, active compounds read low 1.01 | S. cerevisiae deletion strains, locus YKL009W, strain mrt4, active compounds read low 0.983 | S. cerevisiae deletion strains, locus YKL068W, active compounds read low 0.992 | S. cerevisiae deletion strains, locus YKL085W, strain MDH1 (second series), active compounds read low 0.983 | S. cerevisiae deletion strains, locus YKL085W, strain MDH1, active compounds read low 0.983 | S. cerevisiae deletion strains, locus YKL160W, strain elf1, active compounds read low 0.957 | S. cerevisiae deletion strains, locus YKL190W, strain CNB1, active compounds read low 1 | S. cerevisiae deletion strains, locus YKR001C, strain vps1, active compounds read low 0.944 | S. cerevisiae deletion strains, locus YKR026C, strain gcn3, active compounds read low 0.985 | S. cerevisiae deletion strains, locus YKR091W, strain srl3, active compounds read low 0.985 | S. cerevisiae deletion strains, locus YLL001W, strain dnm1, active compounds read low 1.01 | S. cerevisiae deletion strains, locus YLL026W, active compounds read low 0.964 | S. cerevisiae deletion strains, locus YLL041C, strain sdh2, active compounds read low 0.985 | S. cerevisiae deletion strains, locus YLR027C, strain aat2, active compounds read low 0.998 | S. cerevisiae deletion strains, locus YLR039C, strain RIC1, active compounds read low 1.01 | S. cerevisiae deletion strains, locus YLR058C, strain SHM2, active compounds read low 1.01 | S. cerevisiae deletion strains, locus YLR102C, strain apc9, active compounds read low 0.981 | S. cerevisiae deletion strains, locus YLR113W, strain HOG1, active compounds read low 1.01 | S. cerevisiae deletion strains, locus YLR221C, strain rsa3, active compounds read low 1.01 | S. cerevisiae deletion strains, locus YLR258W, strain gsy2, active compounds read low 0.983 | S. cerevisiae deletion strains, locus YLR262C, strain YPT6 (second series), active compounds read low 0.996 | S. cerevisiae deletion strains, locus YLR262C, strain YPT6, active compounds read low 1.02 | S. cerevisiae deletion strains, locus YLR268W, strain sec22, active compounds read low 0.953 | S. cerevisiae deletion strains, locus YLR320W, strain mms22, active compounds read low 0.98 | S. cerevisiae deletion strains, locus YLR330W, strain CHS5, active compounds read low 1.01 | S. cerevisiae deletion strains, locus YLR342W, strain FKS1 (second series), active compounds read low 1 | S. cerevisiae deletion strains, locus YLR342W, strain FKS1, active compounds read low 0.982 | S. cerevisiae deletion strains, locus YLR357W, strain rsc2, active compounds read low 0.941 | S. cerevisiae deletion strains, locus YLR370C, strain arc18, active compounds read low 0.991 | S. cerevisiae deletion strains, locus YLR371W, strain rom2, active compounds read low 0.987 | S. cerevisiae deletion strains, locus YLR384C, strain iki3, active compounds read low 0.993 | S. cerevisiae deletion strains, locus YLR418C, strain cdc73, active compounds read low 0.968 | S. cerevisiae deletion strains, locus YML016C, strain PPZ1, active compounds read low 1.01 | S. cerevisiae deletion strains, locus YML032C, strain rad52, active compounds read low 0.974 | S. cerevisiae deletion strains, locus YML120C, strain ndi1, active compounds read low 0.99 | S. cerevisiae deletion strains, locus YML124C, strain tub3, active compounds read low 0.981 | S. cerevisiae deletion strains, locus YMR058W, strain fet3, active compounds read low 1.04 | S. cerevisiae deletion strains, locus YMR078C, strain ctf18, active compounds read low 0.989 | S. cerevisiae deletion strains, locus YMR125W, strain sto1, active compounds read low 0.942 | S. cerevisiae deletion strains, locus YMR129W, active compounds read low 0.988 | S. cerevisiae deletion strains, locus YMR205C, strain PFK2, active compounds read low 0.958 | S. cerevisiae deletion strains, locus YMR223W, strain ubp8, active compounds read low 0.991 | S. cerevisiae deletion strains, locus YMR231W, strain pep5, active compounds read low 0.989 | S. cerevisiae deletion strains, locus YMR263W, strain SAP30, active compounds read low 1.01 | S. cerevisiae deletion strains, locus YMR307W, strain GAS1, active compounds read low 0.991 | S. cerevisiae deletion strains, locus YNL067W, strain RPL9B, active compounds read low 1.01 | S. cerevisiae deletion strains, locus YNL071W, strain lat1, active compounds read low 0.983 | S. cerevisiae deletion strains, locus YNL183C, strain NPR1, active compounds read low 0.961 | S. cerevisiae deletion strains, locus YNL209W, strain ssb2, active compounds read low 0.978 | S. cerevisiae deletion strains, locus YNL233W, strain BNI4, active compounds read low 1.01 | S. cerevisiae deletion strains, locus YNL248C, strain rpa49, active compounds read low 0.925 | S. cerevisiae deletion strains, locus YNL250W, strain rad50, active compounds read low 0.985 | S. cerevisiae deletion strains, locus YNL271C, strain bni1, active compounds read low 0.971 | S. cerevisiae deletion strains, locus YNL298W, strain CLA4, active compounds read low 0.98 | S. cerevisiae deletion strains, locus YNL307C, strain MCK1, active compounds read low 0.975 | S. cerevisiae deletion strains, locus YNL322C, strain KRE1 (second series), active compounds read low 0.944 | S. cerevisiae deletion strains, locus YNR049C, strain mso1, active compounds read low 0.985 | S. cerevisiae deletion strains, locus YNR052C, strain pop2, active compounds read low 0.988 | S. cerevisiae deletion strains, locus YOL006C, strain TOP1, active compounds read low 1.06 | S. cerevisiae deletion strains, locus YOL012C, strain htz1 1.1 | S. cerevisiae deletion strains, locus YOL147C, strain pex11, active compounds read low 0.975 | S. cerevisiae deletion strains, locus YOR001W, strain rrp6, active compounds read low 1.02 | S. cerevisiae deletion strains, locus YOR061W, strain CKA2, active compounds read low 1.01 | S. cerevisiae deletion strains, locus YOR069W, strain VPS5, active compounds read low 1.01 | S. cerevisiae deletion strains, locus YOR070C, strain gyp1, active compounds read low 0.979 | S. cerevisiae deletion strains, locus YOR080W, strain dia2, active compounds read low 0.987 | S. cerevisiae deletion strains, locus YOR083W, strain WHI5, active compounds read low 0.901 | S. cerevisiae deletion strains, locus YOR106W, strain vam3, active compounds read low 0.924 | S. cerevisiae deletion strains, locus YOR136W, strain idh2, active compounds read low 0.986 | S. cerevisiae deletion strains, locus YOR144C, strain elg1, active compounds read low 0.985 | S. cerevisiae deletion strains, locus YOR184W, strain ser1, active compounds read low 0.974 | S. cerevisiae deletion strains, locus YOR231W, strain MKK1, active compounds read low 0.983 | S. cerevisiae deletion strains, locus YOR265W, strain rbl2, active compounds read low 0.969 | S. cerevisiae deletion strains, locus YOR270C, strain vph1, active compounds read low 0.988 | S. cerevisiae deletion strains, locus YOR290C, strain snf2, active compounds read low 0.962 | S. cerevisiae deletion strains, locus YOR316C, strain cot1, active compounds read low 0.991 | S. cerevisiae deletion strains, locus YPL051W, strain arl3, active compounds read low 0.967 | S. cerevisiae deletion strains, locus YPL078C, strain atp4, active compounds read low 0.961 | S. cerevisiae deletion strains, locus YPL106C, strain sse1, active compounds read low 0.976 | S. cerevisiae deletion strains, locus YPL240C, strain hsp82, active compounds read low 0.986 | S. cerevisiae deletion strains, locus YPL241C, strain CIN2, active compounds read low 1.01 | S. cerevisiae deletion strains, locus YPL256C, strain CLN2, active compounds read low 0.973 | S. cerevisiae deletion strains, locus YPR119W, strain clb2, active compounds read low 0.99 | S. cerevisiae deletion strains, locus YPR141C, strain kar3, active compounds read low 0.993 | S. cerevisiae deletion strains, locus YPR163C, strain tif3, active compounds read low 0.973 | S. cerevisiae deletion strains, locus YPR167C, strain met16, active compounds read low 0.979 | S. cerevisiae deletion strains, strain wtn01, active compounds read low 0.969 | S. cerevisiae strains, strain wild type, active compounds read low 1.01

Reference: PubChem BioAssay AID1159580 (chemical genetic matrix, 2015)
